For experiment [1], the target named is Glutathione S-transferase omega-1 (Homo sapiens) (UniProt P78417). The experiment in a line: GSTO1 inhibitor hit confirmation, counter-screen for RBBP9 inhibitor project, biochemical, fluorescence polarization, triplicate (AID 2176;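 active means inhibition above the primary screen's cutoff, its mean inhibition plus 3 SD, cut at about 35% in these data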;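 further: loss of polarization as inhibitors block binding of rhodamine sulfonate ester activity probe; 0% = GSTO1 with DMSO and 100% = wells lacking GSTO1 enzyme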). To be noted: recombinant GSTO1, probe fluorescence polarization; at 5.96 µM; hits give high values.
For experiment [2], the target named is Nuclear receptor coactivator 3 (Homo sapiens) (UniProt Q9Y6Q9). The experiment in a line: SRC3 coactivator transcriptional activity inhibitors, confirmation, cell-based, luminescence, quadruplicate (AID 588792;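 active means mean inhibition over 43.08%, the solvent-only control mean plus 3 SD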;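 further: 0% = DMSO treated cells and 100% = gossypol at 36 µM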). Conditions: HEK293 GAL4-SRC3 luciferase reporter, at 3.6 µM, hits give high values. Background: Reporter assays use an easily measured gene product as a stand-in for the process of interest.

Experiment [3] relates to transactivating tegument protein VP16 (Human herpesvirus 1), Gal4-VP16 luciferase reporter. In words: VP16 transactivation inhibitors, counter-screen for SRC3 inhibitor project, cell-based, luminescence, high throughput (AID 588794; in the data active means inhibition above about 30%). Conditions: mammalian cells, VP16-driven luciferase reporter luminescence; at 3.6 µM; hits give high values. On the technique in general: A counterscreen serves to expose hits that act by an unwanted route or on another target.

Experiment [4] has as its target Photoreceptor-specific nuclear receptor (Homo sapiens) (UniProt Q9Y5X4). In words: NR2E3 agonists, confirmation, biochemical, TR-FRET (AID 2379). To be noted: cell-free NR2E3 corepressor release, 5 h, at 3.98 µM, hits give high values. On the technique in general: In TR-FRET formats the signal depends on donor and acceptor labels being close together.
Experiment [5] concerns the target Peroxisome proliferator-activated receptor gamma (Homo sapiens) + Nuclear receptor corepressor 2 (Homo sapiens) (UniProt P37231+Q9Y618). In words: agonists of PPARg-NCOR2 corepressor interaction, counter-screen for NR2E3 agonist project, biochemical, TR-FRET (AID 504787; in the data active means inhibition above about 20%;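 further: 0% = DMSO vehicle and 100% = wells without protein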). Conditions: TR-FRET PPARg-NCOR2 coregulator interaction, at 3.98 µM, hits give high values.
The target in experiment [6] is Lytic switch protein BZLF1 (Epstein-Barr virus (strain B95-8)) (UniProt P03206). In words: EBV Zta binding to ZRE DNA, inhibitors, confirmation, biochemical, fluorescence polarization, triplicate (AID 2361;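 active means mean inhibition across triplicate runs above the hit threshold derived for the original primary screen, cut at about 33% in these data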;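 further: 0% = Zta with DMSO and 100% = wells lacking Zta protein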). To be noted: at 11.1 µM, hits give high values.
Experiment [7] deals with Epstein-Barr virus nuclear antigen 1 (EBNA-1), Human herpesvirus 4. In words: EBNA-1 DNA-binding inhibition, counter-screen for ZTA inhibitor project, biochemical, fluorescence polarization (AID 2362; call rule not given here). To be noted: at 14.8 µM, hits give high values.
For experiment [8], the target named is Oxytocin receptor (Homo sapiens) (UniProt P30559). The experiment in a line: human OXTR agonists, confirmation, fluorescence, CHO-OTR cells, triplicate (AID 434963;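 active means mean activation above about 20% derived from the earlier single-dose screen, limit read from the data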;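 further: peak over minimum fluorescence ratio per well during a 100 second FLIPR read; 0% = DMSO alone and 100% = oxytocin high control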). Conditions: Fluo-8 calcium fluorescence, agonist, at 3 µM, hits give high values.
Experiment [9] addresses Vasopressin V1a receptor (Homo sapiens) (UniProt P37288). In words: V1a receptor agonists, calcium signal, counter-screen for OXTR agonist project, triplicate, fluorescence, CHO-V1R cells (AID 434991;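 active means mean activation over triplicate exceeds the hit threshold set in the earlier primary screen, cut at about 20% in these data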;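 further: peak over basal fluorescence ratio within a 100 second read; 0% = DMSO alone and 100% = 3 nM vasopressin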). Conditions: Fluo-8 calcium fluorescence, at 3 µM, hits give high values.
For experiment [10], the system named is transactivating tegument protein VP16 (Human herpesvirus 1). In words: VP16 transactivation reporter inhibitors, counter-screen for SRC2 inhibitor project, cell-based, luminescence, single concentration (AID 652007; in the data active means inhibition above about 36%). Conditions: cell-based VP16 transactivation luciferase reporter, at 8.9 µM, hits give high values.
Experiment [11] deals with Nuclear receptor coactivator 2 (Homo sapiens) (UniProt Q15596). The experiment in a line: SRC2 coactivator transcriptional activity inhibitors, confirmation, cell-based, luminescence, HEK293, triplicate (AID 652008;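 active means mean inhibition above 46.5%, the solvent-only control mean plus 3 SD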;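 further: 0% = DMSO-treated cells and 100% = Gossypol at 36 µM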). To be noted: HEK293 GAL4-SRC2 luciferase reporter, at 8.9 µM, hits give high values.
Experiment [12] has as its target Serine protease HTRA1 (Homo sapiens) (UniProt Q92743). In words: HTRA1 protease inhibitors, retest, confirmation, biochemical, fluorescence polarization (AID 540248;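 active means mean inhibition over three repeats above a set limit taken from the earlier primary screen, cut at about 37% in these data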;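 further: 0% = HTRA1 with DMSO and 100% = wells lacking HTRA1; inhibitors block probe binding so polarization drops and inhibition rises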). To be noted: recombinant HTRA1, FP-rhodamine activity-based probe, at 5.96 µM, hits give high values.
The target of experiment [13] is (Lyso)-N-acylphosphatidylethanolamine lipase (Mus musculus) (UniProt Q8VD66). The experiment in a line: ABHD4 inhibitors, retest, confirmation, biochemical, fluorescence polarization, mouse (AID 720658;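 active means mean inhibition across replicates above the hit cutoff set in the primary screen, cut at about 30% in these data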;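 further: 0% = wild-type ABHD4 with DMSO and 100% = catalytically dead S159A mutant with DMSO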). Conditions: purified mABHD4, FP-Rh probe fluorescence polarization; at 8.92 µM; hits give high values.

Values without a mark were called inactive. The list shows a part of the results. Activity calls are given as the source filed them. Unless noted, no stated cut-off is given here; in the data, active means activation above about 20%; inactive means the rest.

Sequence of Peroxisome proliferator-activated receptor gamma (Homo sapiens) + Nuclear receptor corepressor 2 (Homo sapiens) (P37231 whole entry, looked up): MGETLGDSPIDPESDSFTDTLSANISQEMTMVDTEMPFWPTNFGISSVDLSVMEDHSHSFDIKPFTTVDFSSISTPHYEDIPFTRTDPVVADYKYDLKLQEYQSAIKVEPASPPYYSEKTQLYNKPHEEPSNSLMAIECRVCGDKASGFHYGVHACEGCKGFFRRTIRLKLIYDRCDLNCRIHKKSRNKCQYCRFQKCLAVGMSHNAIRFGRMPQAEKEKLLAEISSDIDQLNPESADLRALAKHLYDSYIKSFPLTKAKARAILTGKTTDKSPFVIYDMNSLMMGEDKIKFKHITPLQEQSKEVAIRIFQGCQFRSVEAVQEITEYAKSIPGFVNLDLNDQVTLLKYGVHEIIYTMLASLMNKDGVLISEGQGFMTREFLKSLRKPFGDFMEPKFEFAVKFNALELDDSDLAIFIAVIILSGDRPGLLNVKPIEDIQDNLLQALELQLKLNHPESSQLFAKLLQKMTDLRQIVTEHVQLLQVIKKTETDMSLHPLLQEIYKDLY
Sequence of Peroxisome proliferator-activated receptor gamma (Homo sapiens) + Nuclear receptor corepressor 2 (Homo sapiens) (Q9Y618 whole entry, looked up): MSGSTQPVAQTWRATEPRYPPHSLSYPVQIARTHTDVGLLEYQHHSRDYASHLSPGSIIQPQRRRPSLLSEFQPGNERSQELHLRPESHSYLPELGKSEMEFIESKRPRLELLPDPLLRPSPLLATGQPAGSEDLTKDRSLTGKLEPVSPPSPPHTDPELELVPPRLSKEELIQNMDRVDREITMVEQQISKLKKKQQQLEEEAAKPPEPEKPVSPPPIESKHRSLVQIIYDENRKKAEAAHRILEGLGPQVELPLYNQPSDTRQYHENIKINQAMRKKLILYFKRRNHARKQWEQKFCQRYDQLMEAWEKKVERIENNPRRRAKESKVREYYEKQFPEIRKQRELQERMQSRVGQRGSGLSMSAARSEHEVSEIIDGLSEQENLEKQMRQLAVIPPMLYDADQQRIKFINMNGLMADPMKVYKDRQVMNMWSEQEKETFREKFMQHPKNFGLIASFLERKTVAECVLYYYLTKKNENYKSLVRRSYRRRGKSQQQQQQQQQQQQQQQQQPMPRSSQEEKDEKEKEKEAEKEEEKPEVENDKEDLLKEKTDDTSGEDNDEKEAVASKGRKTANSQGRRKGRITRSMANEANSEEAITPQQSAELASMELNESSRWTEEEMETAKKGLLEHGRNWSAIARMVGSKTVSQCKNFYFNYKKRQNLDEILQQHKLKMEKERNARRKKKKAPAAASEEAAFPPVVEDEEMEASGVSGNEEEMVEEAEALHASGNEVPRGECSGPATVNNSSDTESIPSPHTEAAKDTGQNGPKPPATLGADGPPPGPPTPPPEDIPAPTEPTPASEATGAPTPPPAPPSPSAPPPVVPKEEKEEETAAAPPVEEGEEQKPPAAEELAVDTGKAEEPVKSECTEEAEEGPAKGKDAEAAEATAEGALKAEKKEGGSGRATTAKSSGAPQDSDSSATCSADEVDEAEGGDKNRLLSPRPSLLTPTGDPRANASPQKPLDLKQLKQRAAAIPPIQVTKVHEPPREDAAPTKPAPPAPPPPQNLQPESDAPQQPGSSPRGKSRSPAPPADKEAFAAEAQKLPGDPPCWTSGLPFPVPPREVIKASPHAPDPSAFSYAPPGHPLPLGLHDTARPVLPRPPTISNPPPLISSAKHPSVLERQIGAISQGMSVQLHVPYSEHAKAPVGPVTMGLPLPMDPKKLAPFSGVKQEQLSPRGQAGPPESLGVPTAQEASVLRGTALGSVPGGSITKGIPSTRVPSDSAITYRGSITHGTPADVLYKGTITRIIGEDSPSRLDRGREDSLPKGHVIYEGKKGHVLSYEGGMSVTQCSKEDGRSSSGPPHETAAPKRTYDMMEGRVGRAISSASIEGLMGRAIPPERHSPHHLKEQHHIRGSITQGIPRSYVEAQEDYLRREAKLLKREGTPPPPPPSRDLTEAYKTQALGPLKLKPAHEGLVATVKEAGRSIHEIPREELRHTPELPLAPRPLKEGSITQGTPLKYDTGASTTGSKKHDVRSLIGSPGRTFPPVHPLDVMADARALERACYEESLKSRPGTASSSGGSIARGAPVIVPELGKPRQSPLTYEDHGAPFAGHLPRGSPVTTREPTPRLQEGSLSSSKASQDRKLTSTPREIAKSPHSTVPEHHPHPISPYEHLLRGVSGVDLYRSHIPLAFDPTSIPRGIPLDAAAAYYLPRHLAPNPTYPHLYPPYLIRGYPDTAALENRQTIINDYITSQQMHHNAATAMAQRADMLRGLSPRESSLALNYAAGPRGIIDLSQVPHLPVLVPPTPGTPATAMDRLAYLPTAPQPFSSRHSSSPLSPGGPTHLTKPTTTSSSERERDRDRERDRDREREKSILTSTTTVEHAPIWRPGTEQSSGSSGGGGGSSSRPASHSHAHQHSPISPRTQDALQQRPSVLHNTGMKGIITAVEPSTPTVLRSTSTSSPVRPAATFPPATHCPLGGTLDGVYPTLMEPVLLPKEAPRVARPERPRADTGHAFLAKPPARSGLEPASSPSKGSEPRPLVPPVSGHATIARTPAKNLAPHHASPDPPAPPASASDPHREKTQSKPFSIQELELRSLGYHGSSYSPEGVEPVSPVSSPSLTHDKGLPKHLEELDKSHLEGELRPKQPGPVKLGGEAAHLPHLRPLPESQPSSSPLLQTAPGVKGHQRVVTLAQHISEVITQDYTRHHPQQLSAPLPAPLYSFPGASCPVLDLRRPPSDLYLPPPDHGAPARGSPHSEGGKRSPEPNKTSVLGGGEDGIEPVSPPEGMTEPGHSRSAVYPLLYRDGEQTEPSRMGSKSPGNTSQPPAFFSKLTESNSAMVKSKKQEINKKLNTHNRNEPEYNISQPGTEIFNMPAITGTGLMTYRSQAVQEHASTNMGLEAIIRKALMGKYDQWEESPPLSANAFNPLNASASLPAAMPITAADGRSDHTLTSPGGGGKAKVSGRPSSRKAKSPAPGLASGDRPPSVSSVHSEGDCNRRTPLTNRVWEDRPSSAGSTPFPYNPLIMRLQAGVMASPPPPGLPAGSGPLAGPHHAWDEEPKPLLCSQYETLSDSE
Sequence of Glutathione S-transferase omega-1 (Homo sapiens) (P78417 whole entry, looked up): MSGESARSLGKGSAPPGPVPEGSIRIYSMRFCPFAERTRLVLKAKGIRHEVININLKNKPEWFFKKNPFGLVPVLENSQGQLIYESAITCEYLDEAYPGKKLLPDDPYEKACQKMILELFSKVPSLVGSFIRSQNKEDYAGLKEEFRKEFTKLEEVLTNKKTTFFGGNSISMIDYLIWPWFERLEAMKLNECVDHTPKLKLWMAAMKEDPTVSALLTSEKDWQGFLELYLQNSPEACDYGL
Sequence of Photoreceptor-specific nuclear receptor (Homo sapiens) (Q9Y5X4 whole entry, looked up): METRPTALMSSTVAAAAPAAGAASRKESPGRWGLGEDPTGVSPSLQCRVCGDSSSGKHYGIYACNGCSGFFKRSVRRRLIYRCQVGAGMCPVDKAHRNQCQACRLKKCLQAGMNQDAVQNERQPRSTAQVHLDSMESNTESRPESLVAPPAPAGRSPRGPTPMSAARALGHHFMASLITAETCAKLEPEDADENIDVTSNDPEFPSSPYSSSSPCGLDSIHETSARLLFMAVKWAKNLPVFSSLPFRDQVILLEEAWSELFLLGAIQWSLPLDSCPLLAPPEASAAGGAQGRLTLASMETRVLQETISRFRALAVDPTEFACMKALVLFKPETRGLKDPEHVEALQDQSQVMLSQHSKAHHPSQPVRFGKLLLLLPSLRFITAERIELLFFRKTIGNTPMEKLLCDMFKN
Sequence of Vasopressin V1a receptor (Homo sapiens) (P37288 whole entry, looked up): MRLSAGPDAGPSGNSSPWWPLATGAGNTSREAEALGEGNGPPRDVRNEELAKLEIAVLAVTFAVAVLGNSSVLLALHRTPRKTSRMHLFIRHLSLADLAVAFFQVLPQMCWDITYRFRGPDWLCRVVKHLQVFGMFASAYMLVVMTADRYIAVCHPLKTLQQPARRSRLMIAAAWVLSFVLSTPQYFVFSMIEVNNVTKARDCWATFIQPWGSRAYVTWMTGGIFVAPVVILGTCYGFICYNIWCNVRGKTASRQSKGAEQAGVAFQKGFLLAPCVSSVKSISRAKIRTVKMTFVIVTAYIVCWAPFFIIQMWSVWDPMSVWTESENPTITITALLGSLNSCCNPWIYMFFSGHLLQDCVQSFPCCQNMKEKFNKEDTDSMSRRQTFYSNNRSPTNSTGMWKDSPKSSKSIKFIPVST
Sequence of Oxytocin receptor (Homo sapiens) (P30559 whole entry, looked up): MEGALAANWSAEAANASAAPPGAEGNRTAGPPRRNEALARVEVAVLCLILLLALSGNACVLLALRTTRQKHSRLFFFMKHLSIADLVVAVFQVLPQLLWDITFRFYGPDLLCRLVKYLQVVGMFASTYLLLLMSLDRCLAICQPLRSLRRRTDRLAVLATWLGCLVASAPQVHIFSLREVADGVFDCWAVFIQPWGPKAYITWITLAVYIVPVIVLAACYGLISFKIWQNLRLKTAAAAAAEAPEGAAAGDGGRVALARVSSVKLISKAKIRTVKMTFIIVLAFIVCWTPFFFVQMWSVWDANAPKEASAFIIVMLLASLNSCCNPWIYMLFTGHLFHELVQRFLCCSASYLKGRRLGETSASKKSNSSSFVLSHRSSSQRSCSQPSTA
Sequence of (Lyso)-N-acylphosphatidylethanolamine lipase (Mus musculus) (Q8VD66 whole entry, looked up): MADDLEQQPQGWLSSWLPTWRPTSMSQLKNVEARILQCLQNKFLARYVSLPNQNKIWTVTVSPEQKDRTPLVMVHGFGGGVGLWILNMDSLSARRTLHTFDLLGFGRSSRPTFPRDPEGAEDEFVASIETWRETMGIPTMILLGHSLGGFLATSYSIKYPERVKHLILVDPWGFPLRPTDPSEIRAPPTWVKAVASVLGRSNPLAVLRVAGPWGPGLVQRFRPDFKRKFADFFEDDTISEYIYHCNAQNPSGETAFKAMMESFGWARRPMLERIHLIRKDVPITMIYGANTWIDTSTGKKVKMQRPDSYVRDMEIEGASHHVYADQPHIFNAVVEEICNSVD

Consider `CCN(CCCNC(=O)c1ccc2c(c1)NC(=O)CN2C)c1cccc(C)c1`, for which the inhibition (commonly the relative decrease from the control value, in per cent) was 36.3% (active) in [1], 10.3% in experiment [2] and 1.36% in [3].

Turning to `CC(C)c1ccc(C2C(C(=O)c3ccco3)=C(O)C(=O)N2CC2CCCO2)cc1` (configuration not stated), in [4], the activation (reported as inhibition) was -0.08%. The inhibition in experiment [5] was 1.84%.

On to `Cn1cnc2c1c(=O)n(Cc1ccccc1C#N)c(=O)n2C`, for which the inhibition in experiment [6] was -1.92%; in experiment [7] it was -2.72%.

Regarding `CCCCCCCCCCOC(=O)Cn1c(COc2cccc(OC)c2)[n+](C)c2ccccc21`, the activation in [8] was 12%; in experiment [9], 14.7%.

For `COc1cc2[nH]c(=S)n(Cc3ccc(C)o3)c(=O)c2cc1OC`, the activation (reported as inhibition) in [4] is -5.72%. Further, in experiment [5], the inhibition is -2.05%.

Take `Cc1ccc(N(Cc2cc(=O)[nH]c3ccccc23)C(=O)CCl)cc1`: the inhibition is 90% (active) in [1], 33.7% in [10] and 51.6% (active) in [11].

On to `COc1ccc(Cl)cc1NC(=O)NCC1CCN(Cc2ccccc2F)CC1`, for which the activation is 7.35% in [8] and 6.95% in [9].

Consider `CCOC(=O)c1ccc(NC(=S)N2CCN(c3ccccn3)CC2)cc1`, for which the activation (reported as inhibition) in [4] is -3.59%. In addition, the inhibition in experiment [5] was -8.54%.

For `CC1=CC2=NC(=O)/C(=C/c3coc4ccccc4c3=O)C(=N)N2O1`, the values for the activation in [8] and in experiment [9] were 40% (active) and 36.5% (active), respectively.

`Cc1cccc(N2CCN(c3ccc(NC(=O)/C=C\C(=O)O)cc3)CC2)c1`: the inhibition in experiment [1] is 7.27%; in [12] it was 6.16%; in experiment [13] it was 0.64%.

As for `N#Cc1ccccc1Sc1ccccc1C(=O)OCC(=O)NC1CCCCC1`, the activation (reported as inhibition) in experiment [4] is 10.1%. For the same molecule, the inhibition in [5] is 21.8% (active).

Regarding `N#Cc1c(N)nc2c3c(sc(=N)c2c1N)NC(=O)CC3c1ccccc1Cl` (configuration not stated), the activation (reported as inhibition) in [4] is -9.26%. In [5], the inhibition is -7.41%.

Source of the values: PubChem BioAssay.
